Read-out in experiment [1]: glucuronosyltransferase (UGT1A1), UGT1A1 (gene 54658)
The experiment is described as follows: CLD_UGT1A1_6hr: CellzDirect (CLD) Gene Expression Assay for glucuronosyltransferase (UGT1A1) at 6 hours (AID 2283672). The method, boiled down: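 Primary human hepatocytes from two donor preparations, dosed with fresh solutions in 0.2% DMSO, harvested at 6 h. UGT1A1 mRNA measured by qNPA chemiluminescence; induction fitted upward versus DMSO.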

Read-out in experiment [2]: ABC Transporter (ABCB11), ABCB11 (gene 8647)
The experiment is described as follows: CLD_ABCB11_6hr: CellzDirect (CLD) Gene Expression Assay for ABC Transporter (ABCB11) at 6 hours (AID 2283675).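 Note: hits raise ABCB11 mRNA level so AC50 marks induction.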 In a few lines:
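Human primary hepatocytes (two donor preparations) given fresh chemical daily at multiple concentrations, vehicle 0.2% DMSO. ABCB11 mRNA induction measured 6 h after dosing by qNPA chemiluminescence versus DMSO; cytotoxicity annotated from morphology.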

The nature of experiment [3]: CLD_ACTIN_6hr: CellzDirect (CLD) Gene Expression Assay for Baseline Control (Actin) at 6 hours (AID 2283676).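 Note: active means increased actin mRNA relative to DMSO vehicle.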 The method, boiled down:
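Primary human hepatocytes dosed with fresh chemical solutions (vehicle 0.2% DMSO), harvested at 6 h. Actin mRNA quantified by quantitative nuclease protection assay with chemiluminescent read-out, as background control relative to DMSO.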

Read-out in experiment [4]: Cytochrome P450 2B6 (Homo sapiens) (UniProt P20813)
Description: CLD_CYP2B6_6hr: CellzDirect (CLD) Gene Expression Assay for xenobiotic metabolism (CYP2B6) at 6 hours (AID 2283677).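 Note: actives raise CYP2B6 transcript above DMSO baseline so AC50 marks an inducer.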 In a few lines:
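Primary human hepatocytes dosed with chemicals at multiple concentrations, vehicle 0.2% DMSO; CYP2B6 mRNA induction measured 6 h after dosing by quantitative nuclease protection assay with chemiluminescence, gain of signal fitted relative to DMSO.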

Experiment [5] can be described thus: CCTE_Padilla_ZF_144hpf_TERATOSCORE: (Legacy) CCTE's 144 Hour Post-fertilization zebrafish Assay Teratoscore, Padilla Lab (AID 2283679; active = hit-call score of the fitted dose curve at least 0.9, where 1 is the maximum; inactive = score below 0.9;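 for AC50: zebrafish embryos with chorions exposed by immersion from 6-8 hpf to 5 dpf with daily renewal; teratogenicity score from eye scoring of death hatching and malformations at 144 hpf; higher score means more developmental defects relative to DMSO baseline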). The method, boiled down:
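Larvae scored by eye at 144 hpf for death, hatching and malformations after a day in clean Hanks'. Before that, daily-renewed exposure at 80 uM (0.4% DMSO, 26C) from roughly 6-8 hpf through 5 dpf, 4 embryos per chemical.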

Read-out in experiment [6]: Cytochrome P450 3A4 (Homo sapiens) (UniProt P08684)
The experiment is described as follows: CLD_CYP3A4_6hr: CellzDirect (CLD) Gene Expression Assay for xenobiotic metabolism (CYP3A4) at 6 hours (AID 2283680). The method, boiled down:
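Primary human hepatocytes (two donor preparations) dosed; CYP3A4 mRNA harvested at 6 h and quantified by qNPA chemiluminescence. Gain of signal fitted against 0.2% DMSO vehicle; cytotoxicity flagged by phase-contrast morphology.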

Read-out in experiment [7]: Glyceraldehyde-3-phosphate dehydrogenase (Homo sapiens) (UniProt P04406)
The experiment is described as follows: CLD_GAPDH_6hr: CellzDirect (CLD) Gene Expression Assay for Baseline Control (Glyceraldehyde 3-phosphate dehydrogenase) at 6 hours (AID 2283681).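 Note: active means increased signal relative to DMSO vehicle.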 The method, boiled down: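 Primary human hepatocytes from two donor preparations, dosed at multiple concentrations with 0.2% DMSO vehicle; GAPDH mRNA measured 6 h after dosing by chemiluminescent quantitative nuclease protection assay (qNPA) on denatured lysates. Serves as background control; cytotoxicity annotated by morphology.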

Read-out in experiment [8]: Cytochrome P450 2C19 (Homo sapiens) (UniProt P33261)
Description: CLD_CYP2C19_24hr: CellzDirect (CLD) Gene Expression Assay for xenobiotic metabolism (CYP2C19) at 24 hours (AID 2283687).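 Note: activity means mRNA induction above DMSO vehicle baseline.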 In a few lines:
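Primary human hepatocytes (two donor preparations) dosed daily with fresh test chemical in 0.2% DMSO vehicle; CYP2C19 mRNA induction measured at 24 h by quantitative nuclease protection assay with chemiluminescence, fitted for gain of signal versus DMSO.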

Read-out in experiment [9]: Cytochrome P450 2C19 (Homo sapiens) (UniProt P33261)
Description: CLD_CYP2C19_6hr: CellzDirect (CLD) Gene Expression Assay for xenobiotic metabolism (CYP2C19) at 6 hours (AID 2283678). In a few lines: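 Primary human hepatocytes from two donor preparations were dosed daily, with 0.2% DMSO as vehicle, and harvested 6 h after dosing. CYP2C19 mRNA induction was measured by qNPA chemiluminescence and fitted as gain of signal against DMSO.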

Read-out in experiment [10]: xenobiotic metabolism (CYP1A2), CYP1A2 (gene 1544)
The experiment is described as follows: CLD_CYP1A2_24hr: CellzDirect (CLD) Gene Expression Assay for xenobiotic metabolism (CYP1A2) at 24 hours (AID 2283683). The method, boiled down:
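Primary human hepatocytes from two donor preparations dosed daily with multiple concentrations of chemical, 0.2% DMSO vehicle. CYP1A2 mRNA at 24 h quantified by qNPA chemiluminescence; gain of signal analyzed relative to DMSO. Cytotoxicity flagged by phase-contrast morphology.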

Read-out in experiment [11]: ABC Transporter (ABCB1), ABCB1 (gene 5243)
The experiment is described as follows: CLD_ABCB1_24hr: CellzDirect (CLD) Gene Expression Assay for ABC Transporter (ABCB1) at 24 hours (AID 2283684).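 For AC50: potency for increase in ABCB1 mRNA relative to DMSO vehicle.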 The method, boiled down:
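Primary human hepatocytes, two donor preparations, dosed daily with fresh solutions; vehicle 0.2% DMSO; harvested at 24 h. ABCB1 mRNA measured by quantitative nuclease protection assay (chemiluminescence); morphology-based cytotoxicity annotated.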

Read-out in experiment [12]: Broad substrate specificity ATP-binding cassette transporter ABCG2 (Homo sapiens) (UniProt Q9UNQ0)
Description: CLD_ABCG2_24hr: CellzDirect (CLD) Gene Expression Assay for ABC Transporter (ABCG2) at 24 hours (AID 2283685). In a few lines: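 Primary human hepatocytes were dosed daily with ToxCast chemicals at multiple concentrations (vehicle 0.2% DMSO). ABCG2 mRNA was measured at 24 h by qNPA chemiluminescence; induction was scored as gain of signal versus DMSO.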

Read-out in experiment [13]: Cytochrome P450 3A4 (Homo sapiens) (UniProt P08684)
Description: CLD_CYP3A4_24hr: CellzDirect (CLD) Gene Expression Assay for xenobiotic metabolism (CYP3A4) at 24 hours (AID 2283689). In a few lines: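 Primary human hepatocytes from two donors dosed daily with fresh compound for two days, 0.2% DMSO vehicle. CYP3A4 mRNA at 24 hr by qNPA chemiluminescence; gain-of-signal fit versus DMSO, cytotoxicity flagged by morphology.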

Experiment [14] in a line: CLD_ACTIN_24hr: CellzDirect (CLD) Gene Expression Assay for Baseline Control (Actin) at 24 hours (AID 2283670). In a few lines:
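Primary human hepatocytes dosed over multiple concentrations with 0.2% DMSO vehicle; actin mRNA measured at 24 h by qNPA chemiluminescence. Background control endpoint, fitted as gain of signal versus DMSO.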

Read-out in experiment [15]: ABC Transporter (ABCB11), ABCB11 (gene 8647)
The experiment is described as follows: CLD_ABCB11_24hr: CellzDirect (CLD) Gene Expression Assay for ABC Transporter (ABCB11) at 24 hours (AID 2283674; active = hit-call score of the fitted dose curve at least 0.9, where 1 is the maximum; inactive = score below 0.9). In a few lines:
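Primary human hepatocytes were dosed daily for two days, with 0.2% DMSO vehicle. ABCB11 mRNA induction was measured at 24 hours by quantitative nuclease protection assay with chemiluminescence. Gain of signal was fitted relative to DMSO.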

Read-out in experiment [16]: Cytochrome P450 2B6 (Homo sapiens) (UniProt P20813)
The experiment is described as follows: CLD_CYP2B6_24hr: CellzDirect (CLD) Gene Expression Assay for xenobiotic metabolism (CYP2B6) at 24 hours (AID 2283686). In a few lines: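 Primary human hepatocytes dosed daily for two days with fresh solutions, harvested at 24 hours; mRNA induction quantified by qNPA chemiluminescence, gain of signal vs 0.2% DMSO vehicle. Cytotoxicity annotated from phase-contrast morphology.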

Read-out in experiment [17]: xenobiotic metabolism (CYP1A1), CYP1A1 (gene 1543)
The experiment is described as follows: CLD_CYP1A1_24hr: CellzDirect (CLD) Gene Expression Assay for xenobiotic metabolism (CYP1A1) at 24 hours (AID 2283673). The method, boiled down: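 Primary human hepatocytes dosed daily with fresh solutions in 0.2% DMSO vehicle. mRNA measured at 24 h by quantitative nuclease protection assay with chemiluminescence; gain-of-signal fit versus DMSO, with morphology-based cytotoxicity flags.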

Records with an inconclusive call do not appear. Activity calls are given as the source filed them. Rule for the calls, unless noted: active = hit-call score of the fitted dose curve at least 0.9, where 1 is the maximum; inconclusive = response in the unintended direction; inactive = score below 0.9.

Glyceraldehyde-3-phosphate dehydrogenase (Homo sapiens), sequence (P04406 whole entry, looked up): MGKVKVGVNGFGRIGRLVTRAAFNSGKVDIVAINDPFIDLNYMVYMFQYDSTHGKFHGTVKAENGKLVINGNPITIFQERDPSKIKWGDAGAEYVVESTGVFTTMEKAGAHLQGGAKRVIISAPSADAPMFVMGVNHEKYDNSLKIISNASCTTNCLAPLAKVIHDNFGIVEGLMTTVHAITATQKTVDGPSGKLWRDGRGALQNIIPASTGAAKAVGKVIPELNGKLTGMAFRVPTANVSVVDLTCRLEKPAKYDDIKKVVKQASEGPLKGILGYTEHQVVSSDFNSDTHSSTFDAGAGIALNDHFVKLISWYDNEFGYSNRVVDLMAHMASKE
Broad substrate specificity ATP-binding cassette transporter ABCG2 (Homo sapiens), sequence (Q9UNQ0 whole entry, looked up): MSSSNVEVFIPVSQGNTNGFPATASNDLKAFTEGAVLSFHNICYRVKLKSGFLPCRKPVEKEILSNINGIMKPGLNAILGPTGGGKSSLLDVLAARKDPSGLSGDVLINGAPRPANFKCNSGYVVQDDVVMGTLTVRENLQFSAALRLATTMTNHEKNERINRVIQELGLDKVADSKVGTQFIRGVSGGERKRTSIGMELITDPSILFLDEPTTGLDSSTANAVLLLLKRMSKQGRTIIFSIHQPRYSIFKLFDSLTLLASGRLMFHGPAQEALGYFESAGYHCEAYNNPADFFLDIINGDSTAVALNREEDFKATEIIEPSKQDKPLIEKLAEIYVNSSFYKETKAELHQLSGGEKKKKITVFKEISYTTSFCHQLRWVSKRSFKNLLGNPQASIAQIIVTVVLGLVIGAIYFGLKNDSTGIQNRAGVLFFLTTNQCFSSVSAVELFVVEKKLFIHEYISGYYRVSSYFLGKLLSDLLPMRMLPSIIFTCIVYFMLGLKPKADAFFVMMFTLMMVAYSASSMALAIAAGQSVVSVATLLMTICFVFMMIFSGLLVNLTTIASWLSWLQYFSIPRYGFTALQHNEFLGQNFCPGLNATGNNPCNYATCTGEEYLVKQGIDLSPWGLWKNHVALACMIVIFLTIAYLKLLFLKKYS
Cytochrome P450 3A4 (Homo sapiens), sequence (P08684 whole entry, looked up): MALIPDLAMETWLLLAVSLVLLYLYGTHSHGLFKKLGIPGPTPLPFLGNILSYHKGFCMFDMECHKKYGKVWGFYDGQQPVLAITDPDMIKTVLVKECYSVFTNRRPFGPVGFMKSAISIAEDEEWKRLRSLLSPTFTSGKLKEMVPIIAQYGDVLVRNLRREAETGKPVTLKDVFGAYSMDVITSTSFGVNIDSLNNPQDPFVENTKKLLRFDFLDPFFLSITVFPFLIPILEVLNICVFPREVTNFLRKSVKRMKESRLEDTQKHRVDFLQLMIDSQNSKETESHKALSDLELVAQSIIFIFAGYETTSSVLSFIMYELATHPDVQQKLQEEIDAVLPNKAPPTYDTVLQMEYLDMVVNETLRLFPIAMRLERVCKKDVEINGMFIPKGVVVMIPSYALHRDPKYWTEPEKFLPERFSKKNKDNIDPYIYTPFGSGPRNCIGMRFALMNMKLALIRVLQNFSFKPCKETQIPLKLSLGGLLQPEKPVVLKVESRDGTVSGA
Cytochrome P450 2C19 (Homo sapiens), sequence (P33261 whole entry, looked up): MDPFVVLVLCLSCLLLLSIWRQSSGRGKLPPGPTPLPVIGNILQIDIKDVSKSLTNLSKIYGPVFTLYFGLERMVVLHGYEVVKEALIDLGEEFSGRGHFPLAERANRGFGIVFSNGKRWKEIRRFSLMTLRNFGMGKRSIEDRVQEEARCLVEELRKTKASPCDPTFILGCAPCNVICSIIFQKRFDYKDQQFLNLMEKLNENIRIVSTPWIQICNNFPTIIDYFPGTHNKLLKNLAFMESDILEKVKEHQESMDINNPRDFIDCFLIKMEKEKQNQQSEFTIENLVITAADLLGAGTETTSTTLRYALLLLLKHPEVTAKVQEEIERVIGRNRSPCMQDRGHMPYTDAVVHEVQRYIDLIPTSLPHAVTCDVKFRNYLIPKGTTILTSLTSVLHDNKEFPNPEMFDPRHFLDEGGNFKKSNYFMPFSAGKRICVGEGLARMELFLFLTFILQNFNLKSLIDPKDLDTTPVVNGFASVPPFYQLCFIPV

By AC50 is commonly meant the midpoint of the concentration-response curve, whichever way the signal moves. In the case of `CCOP(=S)(OCC)Oc1cc(C)nc(C(C)C)n1`, the outcome in experiment [1], in experiment [2], in [3], in [6], in experiment [7] and in experiment [8] was inactive. In addition, the AC50 in experiment [4] is 1.96 µM (active); in [5], 62.7 µM (active).
As for `CCNc1nc(Cl)nc(NC(C)(C)C#N)n1`, the molecule was called inactive in experiment [1], in experiment [2], in experiment [9], in experiment [5] and in experiment [8]. Besides, in experiment [4], the AC50 is 3.62 µM (active).
Regarding `COP(=O)(OC)SCn1c(=O)oc2cc(Cl)cnc21`, the result in [2], in experiment [10], in [11], in experiment [12], in experiment [8] and in [13] was inactive. The AC50 in [5] was 51.1 µM (active).
As for `Cc1ccn2nc(S(=O)(=O)Nc3c(F)cccc3F)nc2n1`, the molecule was classed as inactive in experiment [14], in [4], in experiment [5], in [6], in experiment [7] and in [10]. Also, the result in [11], in experiment [12] and in experiment [8] was inactive.
For `COc1cc(OC)nc(Sc2cccc(Cl)c2C(=O)O)n1`, the molecule was called inactive in experiment [15], in [2], in experiment [3], in experiment [4], in [9] and in experiment [5]. The call in experiment [7], in [12] and in experiment [8] was inactive.
On to `Nc1c(Cl)cc([N+](=O)[O-])cc1Cl`, for which the molecule was called inactive in experiment [2], in experiment [3], in experiment [9], in [6], in experiment [7] and in experiment [12]. Besides, the AC50 was 20 µM (active) in experiment [4], 76.3 µM (active) in experiment [5] and 33.7 µM (active) in experiment [16].
As for `CCOC(=O)COc1cc(-c2nn(C)c(OC(F)F)c2Cl)c(F)cc1Cl`, the outcome in [17], in experiment [2], in experiment [7], in experiment [11] and in experiment [8] was inactive. Also, the AC50 in experiment [4] is 2.63 µM (active); in [5] it was 0.201 µM (active); in experiment [16], 20 µM (active).
As for `C#CC(C)(C)NC(=O)c1cc(Cl)cc(Cl)c1`, the result in experiment [1], in experiment [15], in experiment [3], in [5], in experiment [11] and in experiment [12] was inactive. In [16], the molecule was classed as inactive. Besides, the AC50 in experiment [4] was 4.15 µM (active).
Take `CC(C)N(C(=O)SCC(Cl)=C(Cl)Cl)C(C)C`: the outcome in experiment [2], in [3], in experiment [9], in experiment [10], in experiment [12] and in experiment [8] was inactive. Moreover, the AC50 was 5.4 µM (active) in [4], 32.7 µM (active) in [5] and 35.3 µM (active) in experiment [11].

(Values after PubChem BioAssay (EPA / NIEHS).)
